This note sets out measurements from PubChem BioAssay.

The inhibition is the change of the read-out against control, counted positive when it falls.

Experiment [1] can be described thus: rapamycin-like changes in RPL19A-GFP expression – cell-based, S. cerevisiae, multiplex flow cytometry, primary screen (AID 1862; in the data active means percent of DMSO control GFP below about 86%;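 further: lower values mimic rapamycin by blocking the RPL19A rise seen in DMSO cells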). The conditions noted are these: S. cerevisiae RPL19A-GFP strain, flow cytometry fluorescence, 3 h; at 10 µM; stronger effect = lower value.
The nature of experiment [2]: TOR pathway GLN3 branch reporter MEP2-GFP changes – S. cerevisiae, multiplex flow cytometry, primary screen (AID 1867;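 active means GFP response, as percent of the DMSO control, above the screen-wide mean plus 3 SD, about 139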;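 further: median GFP channel fluorescence of barcode-gated MEP2-GFP cells measured by flow cytometry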). The conditions noted are these: S. cerevisiae MEP2-GFP strain, 3 h, at 10 µM, stronger effect = higher value, 100% means same as DMSO wells.
A short description of experiment [3]: TOR pathway RTG branch CIT2 reporter changes – S. cerevisiae, GFP fusion, multiplex flow cytometry, primary screen (AID 1870;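 active means percent response above a set limit, the screen-wide mean plus 3 SD, cut at about 130% in these data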;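 further: barcoded CIT2-GFP strain pooled with four other GFP strains with rapamycin as positive control; median GFP fluorescence per well over plate mean of DMSO wells so 100% = DMSO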). Conditions: S. cerevisiae CIT2-GFP expression, 3 h, at 10 µM, stronger effect = higher value. (In general: A flow cytometer gives signals particle by particle.)
The nature of experiment [4]: TOR pathway LAP4-GFP level changes – S. cerevisiae, multiplex flow cytometry, primary screen (AID 1873;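 active means GFP signal, as percent of the solvent control, above the screen mean plus 3 SD, about 149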). Conditions: S. cerevisiae LAP4-GFP expression, 3 h, at 10 µM, stronger effect = higher value.
Experiment [5] in a line: yeast AGP1-GFP level changes, GLN3 branch – cell-based, multiplex flow cytometry, S. cerevisiae, primary screen (AID 1887;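 active means GFP signal above the screen-wide mean plus 3 SD, that is over about 124.5% of the solvent control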;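 further: AGP1-GFP fusion strain of S. cerevisiae within a five-strain barcoded multiplex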). Conditions: 3 h, at 10 µM, stronger effect = higher value.
The nature of experiment [6]: reduced mouse 2C T cell binding to pMHC/ICAM-1 vesicles – MLPCN validation set, flow cytometry, LFA-1/ICAM-1 modulator project, pilot screen (AID 2523;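 active means response below a set limit, under 55% cells CD8-positive and vesicle-bound, and CD8 cells' 90th-percentile brightness under 279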;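 on vesicle binding response: mean PE anti-B7-1 fluorescence of CD8+ cells relative to row control; 100% = QL9-loaded vesicles with DMSO vehicle in the same plate row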). Conditions: 2C mouse CD8+ T cells, at 7 µM, stronger effect = lower value; double positive events: measured here: CD8+/vesicle+ event percentage.
Experiment [7] addresses Integrin beta-1 (Homo sapiens) + Integrin alpha-4 (Homo sapiens) (UniProt P13612+P05556). Nature of the experiment: alpha4beta1 integrin LIBS antibody binding reduction – U937 cells, HUTS-21 mAb, flow cytometry, validation set, VLA-4 allosteric modulator project, pilot screen (AID 2674;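 active means inhibition above 50%, about 3 SD of the validation set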;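 further: antibody binding induced by the VLA-4 ligand LDV present at three times its Kd; 0% = LDV ligand with antibody and no compound and 100% = antibody without LDV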). Conditions: HUTS-21 LIBS mAb binding, at 6.7 µM, stronger effect = higher value, binding induced by LDV ligand.

Experiment [8] in a line: calorie-restriction mimetic ROS inhibitors, yeast – validation compound set, pilot screen (AID 2706;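 active means superoxide response below 65% of plate, a cut near 3 SD across the whole screen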;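 further: yeast exposed to compound for one week at 30 degrees C before staining; 100% = mean of all compound wells on the same plate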). The conditions noted are these: S. cerevisiae aging, superoxide DHE fluorescence; at 10 µM; stronger effect = lower value.
Experiment [9] concerns the target Beta-adrenergic receptor kinase 1 (Homo sapiens) (UniProt P25098). Nature of the experiment: GRK2 binders displacing RNA aptamer, biochemical, validation, human GRK2, bead flow cytometry (AID 488806;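 active means aptamer binding inhibition above 30%, about 3 SD of noise from non-fluorescent compounds; inactive means inhibition at or below 30%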). The conditions noted are these: bead-bound GRK2, FAM-aptamer displacement, at 10 µM, stronger effect = higher value.
Experiment [10] concerns the target Beta-2 adrenergic receptor (Homo sapiens) (UniProt P07550). Nature of the experiment: agonist-induced loss of surface beta2AR – cell-based, FAP fluorogen, flow cytometry, validation set, pilot screen (AID 504459).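 Further: agonist-driven loss of surface beta2AR via internalization measured by FAP dye flow cytometry.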 Conditions: Am2.2-beta2AR cells, at 10 µM, stronger effect = higher value.
In experiment [11] the target is AP-2 complex subunit beta (Homo sapiens) (UniProt P63010). Nature of the experiment: beta-arrestin/AP2 interaction blockers – biochemical, validation set, GST-AP2 beads, flow cytometry, pilot screen (AID 504541;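 active means inhibition above 54%, about 3 SD of non-fluorescent compounds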;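 further: AP2 carries R879A mutation and is captured from E. coli lysate; bead-bound FITC arrestin peptide fluorescence measuring arrestin peptide binding to AP2; 0% = DMSO wells and 100% = excess unlabeled arrestin peptide control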). The conditions noted are these: FITC arrestin peptide, at 10 µM, stronger effect = higher value, AP2 beta2 appendage fragment, R879A mutant.
Chain of AP-2 complex subunit beta (Homo sapiens) (P63010 whole entry, looked up, the tested form may be a part, one chain of several): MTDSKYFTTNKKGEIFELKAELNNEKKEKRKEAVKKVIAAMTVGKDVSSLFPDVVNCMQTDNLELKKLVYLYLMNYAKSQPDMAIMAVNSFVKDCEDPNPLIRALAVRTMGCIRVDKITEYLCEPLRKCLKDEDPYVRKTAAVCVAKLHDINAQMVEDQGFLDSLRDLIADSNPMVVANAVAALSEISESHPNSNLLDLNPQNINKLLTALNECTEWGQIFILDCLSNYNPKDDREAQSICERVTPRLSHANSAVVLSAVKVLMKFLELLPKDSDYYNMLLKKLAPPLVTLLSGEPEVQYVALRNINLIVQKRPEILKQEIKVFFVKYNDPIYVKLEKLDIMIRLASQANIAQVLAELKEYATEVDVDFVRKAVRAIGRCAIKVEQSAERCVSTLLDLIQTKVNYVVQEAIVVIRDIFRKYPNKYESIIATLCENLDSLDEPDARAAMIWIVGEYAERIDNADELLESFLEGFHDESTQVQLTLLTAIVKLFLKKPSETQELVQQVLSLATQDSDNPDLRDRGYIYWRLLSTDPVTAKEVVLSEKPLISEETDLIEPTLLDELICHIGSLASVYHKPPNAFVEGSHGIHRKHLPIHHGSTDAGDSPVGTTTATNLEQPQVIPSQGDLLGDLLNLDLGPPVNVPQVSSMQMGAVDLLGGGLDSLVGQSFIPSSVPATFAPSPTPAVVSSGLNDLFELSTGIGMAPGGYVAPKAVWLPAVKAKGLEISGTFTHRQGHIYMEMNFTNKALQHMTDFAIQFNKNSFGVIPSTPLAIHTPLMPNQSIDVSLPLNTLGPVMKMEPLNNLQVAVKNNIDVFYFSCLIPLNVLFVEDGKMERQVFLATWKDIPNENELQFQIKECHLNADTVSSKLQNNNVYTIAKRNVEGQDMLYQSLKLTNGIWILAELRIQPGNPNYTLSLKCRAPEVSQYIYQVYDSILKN
Experiment [12] is described as follows: cytosolic pH regulators acting via V-ATPase – S. cerevisiae, pHLuorin, HTS validation (AID 504600; in the data active means response above about 15%;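 further: plate controls were DMSO for no effect and reference compound for full effect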). The conditions noted are these: V-ATPase proton transport, at 10 µM, stronger effect = higher value.
Experiment [13] deals with anti-desmoglein-3 scFv antibody binding to human DSG3. Nature of the experiment: blockers of pathogenic pemphigus antibody–desmoglein-3 binding – biochemical, validation compound set, bead-based, flow cytometry, pilot screen (AID 588368;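 active means binding below the plate cutoff, the plate median minus 3 SD, with a reading above zero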;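 further: signal is the median channel fluorescence of bead-bound GFP antibody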). Conditions: Protein G beads, DSG3-Fc, scFv-GFP binding, at 10 µM, stronger effect = lower value.
A short description of experiment [14]: Nile Red efflux blockade in pump-expressing yeast – validation compound set, multiplex, phenotypic, pilot screen (AID 588506;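 active means efflux inhibition above 0.42, the validation set average plus 4 SD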;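 further: Nile Red retained in cells so higher fluorescence means more efflux inhibition; 0 = negative control wells and 1 = enniatin B 25 µM full block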). Conditions: S. cerevisiae pump-expressing triplex, Nile Red efflux flow cytometry; at 10 µM; stronger effect = higher value; the pumps come from Candida albicans.
Experiment [15] has as its target ATP-binding cassette sub-family B member 6 (Homo sapiens) (UniProt Q9NP58). Nature of the experiment: blockers of ABCB6-driven porphyrin uptake – K562-ABCB6 cells, flow cytometry, validation set, pilot screen (AID 588550;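 active means inhibition above the screen-wide mean plus 3 SD, about 51%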;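 further: 0% = DMSO wells and 100% = benzethonium chloride 70 µM positive control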). The conditions noted are these: K562-ABCB6 porphyrin accumulation, 1 h, at 10 µM, stronger effect = higher value.
The nature of experiment [16]: AML differentiation inducers, ER-HoxA9 marrow cells – cell-based, GFP/MAC1 double positive, flow cytometry, validation set, primary screen (AID 588685;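 active means differentiation response of at least 50%, scaled between solvent and reference control, from cells with both markers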;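 further: compound exposure lasts four days before antibody staining and flow analysis; 0% = DMSO wells and 100% = 5 µM fulvestrant positive control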). The conditions noted are these: stronger effect = higher value, normalized: vehicle 0, fulvestrant 100.

Each structure is given as a SMILES string. Inconclusive results are not listed. Active and inactive are the calls of the source.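 How the source made its calls, unless noted: active means percent response above 42, roughly 3 SD of non-fluorescent test compounds; inactive means the rest.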

Chain of ATP-binding cassette sub-family B member 6 (Homo sapiens) (Q9NP58 whole entry, looked up): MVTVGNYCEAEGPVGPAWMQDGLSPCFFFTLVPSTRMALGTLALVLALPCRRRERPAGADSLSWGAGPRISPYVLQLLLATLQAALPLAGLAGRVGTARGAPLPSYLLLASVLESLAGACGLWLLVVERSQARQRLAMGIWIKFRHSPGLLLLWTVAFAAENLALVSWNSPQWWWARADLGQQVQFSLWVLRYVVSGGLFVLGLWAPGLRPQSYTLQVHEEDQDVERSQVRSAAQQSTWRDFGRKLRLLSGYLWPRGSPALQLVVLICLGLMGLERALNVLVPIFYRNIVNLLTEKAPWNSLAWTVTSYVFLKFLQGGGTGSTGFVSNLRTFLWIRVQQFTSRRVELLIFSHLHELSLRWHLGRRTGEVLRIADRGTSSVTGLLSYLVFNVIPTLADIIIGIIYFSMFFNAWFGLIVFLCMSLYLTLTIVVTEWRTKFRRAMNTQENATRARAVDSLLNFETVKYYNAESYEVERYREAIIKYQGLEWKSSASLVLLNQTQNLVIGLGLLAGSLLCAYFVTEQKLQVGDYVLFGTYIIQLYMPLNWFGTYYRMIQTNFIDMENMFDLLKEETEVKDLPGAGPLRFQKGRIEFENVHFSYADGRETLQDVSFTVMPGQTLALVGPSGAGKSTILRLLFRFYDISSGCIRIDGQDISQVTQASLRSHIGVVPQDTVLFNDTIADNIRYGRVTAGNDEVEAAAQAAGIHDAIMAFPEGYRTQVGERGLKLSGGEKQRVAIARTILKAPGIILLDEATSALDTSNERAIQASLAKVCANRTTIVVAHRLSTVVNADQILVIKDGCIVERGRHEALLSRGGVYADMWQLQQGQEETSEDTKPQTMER
Chain of Beta-2 adrenergic receptor (Homo sapiens) (P07550 whole entry, looked up): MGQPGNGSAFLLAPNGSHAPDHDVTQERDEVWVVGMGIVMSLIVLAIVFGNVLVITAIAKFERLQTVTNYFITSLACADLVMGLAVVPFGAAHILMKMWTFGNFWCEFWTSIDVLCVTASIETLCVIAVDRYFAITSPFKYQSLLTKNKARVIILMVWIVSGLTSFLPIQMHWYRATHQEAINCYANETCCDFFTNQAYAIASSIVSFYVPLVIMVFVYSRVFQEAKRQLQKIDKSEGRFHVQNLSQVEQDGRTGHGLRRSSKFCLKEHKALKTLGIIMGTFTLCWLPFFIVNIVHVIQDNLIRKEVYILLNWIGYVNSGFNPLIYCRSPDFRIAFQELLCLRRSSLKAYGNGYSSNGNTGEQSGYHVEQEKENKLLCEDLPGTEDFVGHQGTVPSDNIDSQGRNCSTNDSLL
Chain of Integrin beta-1 (Homo sapiens) + Integrin alpha-4 (Homo sapiens) (P05556 whole entry, looked up): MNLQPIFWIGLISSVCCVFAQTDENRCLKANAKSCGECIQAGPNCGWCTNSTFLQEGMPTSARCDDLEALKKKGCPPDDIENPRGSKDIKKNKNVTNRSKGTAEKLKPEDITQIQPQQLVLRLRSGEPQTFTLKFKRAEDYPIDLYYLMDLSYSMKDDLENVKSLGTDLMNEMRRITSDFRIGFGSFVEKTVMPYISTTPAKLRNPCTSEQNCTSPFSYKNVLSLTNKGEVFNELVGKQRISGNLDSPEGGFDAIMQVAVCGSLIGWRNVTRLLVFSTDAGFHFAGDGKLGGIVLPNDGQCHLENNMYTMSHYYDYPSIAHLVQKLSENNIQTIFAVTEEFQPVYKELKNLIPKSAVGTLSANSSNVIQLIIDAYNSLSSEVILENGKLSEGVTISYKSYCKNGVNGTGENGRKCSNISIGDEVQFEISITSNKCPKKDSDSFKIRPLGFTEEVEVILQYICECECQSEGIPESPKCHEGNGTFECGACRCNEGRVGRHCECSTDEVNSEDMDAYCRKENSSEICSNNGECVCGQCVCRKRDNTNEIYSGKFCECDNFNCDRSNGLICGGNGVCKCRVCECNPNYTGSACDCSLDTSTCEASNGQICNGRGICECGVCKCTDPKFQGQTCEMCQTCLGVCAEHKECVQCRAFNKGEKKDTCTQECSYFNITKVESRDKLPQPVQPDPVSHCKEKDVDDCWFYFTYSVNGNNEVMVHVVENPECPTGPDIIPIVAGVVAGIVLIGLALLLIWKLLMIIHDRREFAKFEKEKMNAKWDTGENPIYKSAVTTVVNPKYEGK
Chain of Integrin beta-1 (Homo sapiens) + Integrin alpha-4 (Homo sapiens) (P13612 whole entry, looked up): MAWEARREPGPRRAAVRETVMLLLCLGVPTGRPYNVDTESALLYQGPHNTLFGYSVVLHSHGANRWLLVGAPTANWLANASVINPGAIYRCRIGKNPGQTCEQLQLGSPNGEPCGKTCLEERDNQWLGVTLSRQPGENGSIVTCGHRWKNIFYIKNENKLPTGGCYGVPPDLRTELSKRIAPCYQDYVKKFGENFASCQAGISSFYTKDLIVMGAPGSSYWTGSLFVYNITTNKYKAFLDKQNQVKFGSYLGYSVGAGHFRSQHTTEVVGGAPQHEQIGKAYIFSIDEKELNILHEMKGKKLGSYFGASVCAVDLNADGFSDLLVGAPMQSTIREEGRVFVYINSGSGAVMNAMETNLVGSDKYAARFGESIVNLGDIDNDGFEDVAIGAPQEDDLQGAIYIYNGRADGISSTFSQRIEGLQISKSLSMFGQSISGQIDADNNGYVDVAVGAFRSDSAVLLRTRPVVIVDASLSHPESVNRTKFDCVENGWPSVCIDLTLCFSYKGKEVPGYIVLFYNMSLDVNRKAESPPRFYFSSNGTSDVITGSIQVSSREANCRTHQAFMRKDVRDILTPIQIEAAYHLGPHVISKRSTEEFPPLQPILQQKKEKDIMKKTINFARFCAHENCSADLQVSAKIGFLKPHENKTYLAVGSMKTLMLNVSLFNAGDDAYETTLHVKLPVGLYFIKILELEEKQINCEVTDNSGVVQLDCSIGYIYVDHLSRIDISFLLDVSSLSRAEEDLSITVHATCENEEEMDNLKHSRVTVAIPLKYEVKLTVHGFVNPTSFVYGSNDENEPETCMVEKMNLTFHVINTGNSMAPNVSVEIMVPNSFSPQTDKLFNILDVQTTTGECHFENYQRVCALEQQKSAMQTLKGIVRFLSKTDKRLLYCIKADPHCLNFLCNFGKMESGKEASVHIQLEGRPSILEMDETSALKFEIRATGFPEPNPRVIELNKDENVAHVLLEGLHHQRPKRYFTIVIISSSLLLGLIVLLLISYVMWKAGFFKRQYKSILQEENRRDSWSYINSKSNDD
Chain of Beta-adrenergic receptor kinase 1 (Homo sapiens) (P25098 whole entry, looked up): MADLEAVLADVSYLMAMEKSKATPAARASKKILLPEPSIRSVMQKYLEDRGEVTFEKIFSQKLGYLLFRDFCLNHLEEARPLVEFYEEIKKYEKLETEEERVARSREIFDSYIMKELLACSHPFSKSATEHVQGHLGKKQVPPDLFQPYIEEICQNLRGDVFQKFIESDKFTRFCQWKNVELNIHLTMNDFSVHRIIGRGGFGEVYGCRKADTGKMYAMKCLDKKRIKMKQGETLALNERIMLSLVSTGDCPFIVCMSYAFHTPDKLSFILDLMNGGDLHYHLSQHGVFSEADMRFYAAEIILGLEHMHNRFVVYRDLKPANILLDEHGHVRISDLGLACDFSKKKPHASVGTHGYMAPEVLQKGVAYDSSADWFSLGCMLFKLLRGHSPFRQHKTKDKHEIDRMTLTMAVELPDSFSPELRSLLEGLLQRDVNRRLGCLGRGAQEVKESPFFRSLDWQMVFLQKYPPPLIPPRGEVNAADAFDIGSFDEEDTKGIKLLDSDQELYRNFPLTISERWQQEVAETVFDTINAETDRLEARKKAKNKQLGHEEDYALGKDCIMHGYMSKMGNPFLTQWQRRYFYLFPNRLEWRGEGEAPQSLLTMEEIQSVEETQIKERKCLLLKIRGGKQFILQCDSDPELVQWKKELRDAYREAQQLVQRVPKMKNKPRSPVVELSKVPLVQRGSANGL

Consider `O=C1C(Cc2c[nH]c3ccccc23)NC(=S)N1Cc1ccccc1` (stereo not given), for which, in experiment [1], the percent of DMSO control GFP was 108% (inactive). Further, the GFP response vs DMSO in experiment [2] was 102% (inactive); in experiment [4], 91.5% (inactive). Besides, the percent response of DMSO control in [3] is 104% (inactive). Also, the GFP response, % of DMSO in experiment [5] is 95.5% (inactive). The double positive events in experiment [6] came to 67.5%. Moreover, the vesicle binding response in experiment [6] was 132% (inactive). Also, the figures for the inhibition in experiment [7], in experiment [11] and in [15] were 8.29% (inactive), 2.2% (inactive) and 8% (inactive), respectively. In addition, the superoxide response (% of plate) in experiment [8] was 104% (inactive). In addition, the aptamer binding inhibition in experiment [9] is 1% (inactive). Moreover, the values for the response in experiment [10] and in [12] were 3.86% (inactive) and -1.19% (inactive), respectively. In addition, the binding (% of control) in experiment [13] was 94.9% (inactive). The efflux inhibition (fraction of control) in [14] is 0 (inactive). Further, the differentiation response in [16] was 7.13% (inactive).
Regarding `NC[C@H]1O[C@H](O[C@H]2[C@H](O)[C@@H](O[C@H]3O[C@H](CO)[C@@H](O)[C@H](N)[C@H]3O)[C@H](N)C[C@@H]2N)[C@H](N)C[C@@H]1O`, the percent of DMSO control GFP in [1] is 101% (inactive). In addition, the GFP response vs DMSO in [2] was 102% (inactive); in experiment [4], 109% (inactive). The percent response of DMSO control in experiment [3] was 95.1% (inactive). Moreover, the GFP response, % of DMSO in experiment [5] is 110% (inactive). In experiment [6], the double positive events was found to be 63.2%. Also, the vesicle binding response in experiment [6] was 273% (inactive). In addition, the inhibition was 12.5% (inactive) in experiment [7], -4.09% (inactive) in experiment [11] and 2% (inactive) in [15]. In addition, the superoxide response (% of plate) in [8] is 110% (inactive). Besides, the aptamer binding inhibition in experiment [9] was 3% (inactive). Moreover, the response was -5.14% (inactive) in experiment [10] and -21.1% (inactive) in [12]. Further, the binding (% of control) in experiment [13] is 109% (inactive). Also, the efflux inhibition (fraction of control) in experiment [14] is 0.04 (inactive). The differentiation response in experiment [16] was -7.94% (inactive).
For `CC(=O)OCC#CCSc1nc2ccccc2n1C`, the percent of DMSO control GFP in experiment [1] was 97.6% (inactive). Besides, the GFP response vs DMSO was 89.7% (inactive) in experiment [2] and 103% (inactive) in [4]. Further, the percent response of DMSO control in experiment [3] was 96.7% (inactive). Moreover, in experiment [5], the GFP response, % of DMSO is 92.9% (inactive). This molecule had a double positive events in [6] of 57.8%. Further, the vesicle binding response in experiment [6] was 163% (inactive). Further, the inhibition in experiment [7] is -8.62% (inactive); in experiment [11] it was 14.1% (inactive); in experiment [15], 12% (inactive). Also, the superoxide response (% of plate) in experiment [8] was 95% (inactive). Also, the aptamer binding inhibition in experiment [9] was 2% (inactive). The response in experiment [10] is 7.19% (inactive); in experiment [12] it was 2.63% (inactive). Also, the binding (% of control) in [13] is 94.9% (inactive). For the same molecule, the efflux inhibition (fraction of control) in [14] was -0.21 (inactive). For the same molecule, in [16], the differentiation response was -7.2% (inactive).
For `CN1C(C(=O)Nc2ccccn2)=C(O)c2ccccc2S1(=O)=O`, in [1], the percent of DMSO control GFP is 101% (inactive). Moreover, the GFP response vs DMSO in experiment [2] is 103% (inactive); in experiment [4] it was 106% (inactive). In addition, the percent response of DMSO control in [3] is 86.1% (inactive). The GFP response, % of DMSO in experiment [5] is 97.6% (inactive). In experiment [6], this molecule returned a double positive events of 63.2%. In addition, the vesicle binding response in [6] was 383% (inactive). Also, the values for the inhibition in experiment [7], in [11] and in experiment [15] were -13.9% (inactive), -12.3% (inactive) and 26% (inactive), respectively. The superoxide response (% of plate) in experiment [8] was 104% (inactive). Also, in experiment [9], the aptamer binding inhibition was 1% (inactive). Further, the response in [10] is -12.3% (inactive); in [12], -0.85% (inactive). Besides, the binding (% of control) in experiment [13] was 100% (inactive). For the same molecule, the efflux inhibition (fraction of control) in experiment [14] was -0.07 (inactive). The differentiation response in [16] is 14.9% (inactive).
On to `Cn1c(=O)[nH]c2nnc(-c3ccc(Cl)c(Cl)c3)nc2c1=O`, for which the percent of DMSO control GFP in experiment [1] is 103% (inactive). In addition, the GFP response vs DMSO in experiment [2] was 102% (inactive); in experiment [4] it was 98% (inactive). Further, in experiment [3], the percent response of DMSO control is 105% (inactive). In experiment [5], the GFP response, % of DMSO was 104% (inactive). The double positive events in experiment [6] turned out to be 61.9%. In addition, the vesicle binding response in experiment [6] was 133% (inactive). In addition, the inhibition in experiment [7] is 2.93% (inactive); in [11], 5.98% (inactive); in [15], -7% (inactive). In addition, the superoxide response (% of plate) in experiment [8] was 73.3% (inactive). Moreover, in [9], the aptamer binding inhibition is 9% (inactive). For the same molecule, the results for the response in experiment [10] and in [12] were 9.11% (inactive) and 0.72% (inactive), respectively. Further, in experiment [13], the binding (% of control) was 101% (inactive). The efflux inhibition (fraction of control) in experiment [14] was -0.21 (inactive). Also, in experiment [16], the differentiation response is -13.3% (inactive).
